Results as given in PubChem BioAssay (NCATS).
Results filed as inconclusive are left out. Activity calls are given as the source filed them. Calls follow the shape of the dose curve; as a rule, active = well fitted curve in the direction sought with a large enough effect; inconclusive = small, poorly fitted or top-dose-only effect, or another doubt; inactive = no such curve, though single readings can be large; an effect the other way counts as inactive or inconclusive.

Tests used:
MKL-1 = assay: qHTS assay to identify novel small-molecules to repurpose for Merkel cell carcinoma treatment (AID 1296009); details: MCC and control cell lines, CellTiter-Glo viability, 72 h; series mostly up to 46 µM; also: nearly all actives have a fitted effect of over 60% in size
Outline: (§1)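 Dose-response viability screen; 72 hr exposure at 37 degree celsius; CellTiter-Glo added, 10 min room temperature, luminescence read; RLUs scaled between no-cell and DMSO wells.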

WaGa = assay: as above; details: MCC and control cell lines, CellTiter-Glo viability, 72 h; series mostly up to 46 µM
Outline: as §1

MKL-2 = assay: as above; details: MCC and control cell lines, CellTiter-Glo viability, 72 h; series mostly up to 46 µM
Outline: as §1

UISO = assay: as above; details: MCC and control cell lines, CellTiter-Glo viability, 72 h; series mostly up to 46 µM
Outline: as §1

C33A = assay: Primary qHTS to identify gynecologic anti-cancer compounds using libraries of approved drugs and bioactive compounds (AID 1345084); details: Gynecologic cancer cell panel viability, ATPlite luminescence, 48 h; series mostly up to 57.5 µM; also: nearly all actives have a fitted effect of over 55% in size
Outline: (§2)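 Luminescence from the ATPlite ATP-monitoring reagent indicates viable cell number; lower signal means cytotoxicity. Cells received compound 16 h after seeding and were exposed for 48 h across five concentrations.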

Es-2 = assay: as above; details: Gynecologic cancer cell panel viability, ATPlite luminescence, 48 h; series mostly up to 57.5 µM
Outline: as §2

HeLa = assay: as above; details: Gynecologic cancer cell panel viability, ATPlite luminescence, 48 h; series mostly up to 57.5 µM
Outline: as §2

CASKI = assay: as above; details: Gynecologic cancer cell panel viability, ATPlite luminescence, 48 h; series mostly up to 57.5 µM
Outline: as §2
Potency is read from the fitted curve at half-maximal effect.

`COc1cccc2c1C(=O)c1c(O)c3c(c(O)c1C2=O)C[C@@](O)(C(=O)CO)C[C@@H]3O[C@H]1C[C@H](N)[C@@H](O)[C@H](C)O1` was tested, and the Potency (MKL-1) was 166 nM (active) and the Potency (WaGa) was 93.5 nM (active).
With `CCC(C(=O)O)C1CCC(C)C(C(C)C(O)C(C)C(=O)C(CC)C2OC3(C=CC(O)[C@@]4(CC[C@](C)(C5CC[C@@](O)(CC)C(C)O5)O4)O3)C(C)CC2C)O1` (some centres undefined) the Potency (MKL-1) was 2960 nM (active), the Potency (MKL-2) was 3320 nM (active) and the Potency (UISO) was 3720 nM (active). The Potency (WaGa) was 2960 nM (active).
For `CC(C=CC(=O)NO)=C[C@@H](C)C(=O)c1ccc(N(C)C)cc1`, the Potency (MKL-1) was 1660 nM (active), the Potency (MKL-2) was 166 nM (active) and the Potency (UISO) was 3320 nM (active). The Potency (WaGa) was 743 nM (active).
In the case of `CCc1c(O)cc(O)c(C(=O)c2ccc(OCCN3CCOCC3)c(OC)c2)c1CC(=O)N(CCOC)CCOC`, the Potency (UISO) is reported as 1480 nM (active).
In the case of `COc1ccc(C=Cc2cc(OC)c(OC)c(OC)c2)cc1NC(=O)[C@H](N)CO`, the Potency (MKL-2) is reported as 6.6 nM (active) and the Potency (UISO) is reported as 5.3 nM (active).
`COc1ccc(S(=O)(=O)Nc2cccnc2Nc2ccc(O)cc2)cc1` was tested, and the Potency (C33A) was 8910 nM (active), the Potency (Es-2) was 2240 nM (active) and the Potency (HeLa) was 1780 nM (active).
In the case of `COc1cc(OC)c(C=CS(=O)(=O)Cc2ccc(OC)c(NCC(=O)O)c2)c(OC)c1`, the Potency (MKL-2) is reported as 93.5 nM (active).
For `O=C1NCCc2[nH]c(-c3ccncc3)cc21`, the Potency (MKL-2) was 13200 nM (active) and the Potency (UISO) was 4180 nM (active).
In the case of `FC(F)c1nc2ccccc2n1-c1nc(N2CCOCC2)nc(N2CCOCC2)n1`, the Potency (CASKI) is reported as 2240 nM (active) and the Potency (Es-2) is reported as 14100 nM (active).
For `CC(C)n1cnc2c(NCCc3ccc(O)cc3)nc(-c3csc4ccccc34)nc21`, the Potency (WaGa) was “inactive”, the Potency (C33A) was “inactive” and the Potency (CASKI) was “inactive”. The Potency (Es-2) was “inactive” and the Potency (HeLa) was “inactive”.
For `CCOC(=O)C1=C(C)NC(=S)NC1c1cccc(O)c1` (centres undefined), the Potency (MKL-2) was “inactive”, the Potency (UISO) was 148 nM (active) and the Potency (WaGa) was 52.6 nM (active).
With `CS[C@H]1SC[C@@H]2C(=O)N(C)[C@H](C(C)C)C(=O)OC[C@H](NC(=O)c3cnc4ccccc4n3)C(=O)N[C@H](C)C(=O)N(C)[C@@H]1C(=O)N(C)[C@H](C(C)C)C(=O)OC[C@H](NC(=O)c1cnc3ccccc3n1)C(=O)N[C@H](C)C(=O)N2C` the Potency (UISO) was 2.6 nM (active) and the Potency (WaGa) was “inactive”.
`FC(F)(F)c1ccc(Nc2nc3ccc(Oc4ccnc(-c5ncc(C(F)(F)F)[nH]5)c4)cc3[nH]2)cc1` was tested, and the Potency (C33A) was “inactive”, the Potency (CASKI) was “inactive” and the Potency (Es-2) was “inactive”. For the same compound, the Potency (HeLa) was “inactive”.
In the case of `Cc1cc(Nc2ncc3c(n2)N(C)C(=O)N(c2cc(NC(=O)c4cccc(C(F)(F)F)c4)ccc2C)C3)n(C)n1`, the Potency (UISO) is reported as 526 nM (active).
In the case of `O=C(Nc1cc2cc[nH]c2cn1)c1ccccc1`, the Potency (MKL-1) is reported as 14800 nM (active), the Potency (C33A) is reported as 1410 nM (active) and the Potency (CASKI) is reported as 1780 nM (active). For the same compound, the Potency (Es-2) was 1580 nM (active) and the Potency (HeLa) was 1410 nM (active).
In the case of `CCS(=O)(=O)Nc1ccc2[nH]c(O)c(C(=Nc3ccc(CN4CCCCC4)cc3)c3ccccc3)c2c1`, the Potency (MKL-2) is reported as “inactive” and the Potency (UISO) is reported as 20900 nM (active).
For `C#CCC(Cc1cnc2nc(N)nc(N)c2n1)c1ccc(C(=O)N[C@@H](CCC(=O)O)C(=O)O)cc1` (some centres undefined), the Potency (MKL-2) was “inactive” and the Potency (WaGa) was 526 nM (active).
`CCNC(=O)c1cc2c(-c3cc(OCCN4CCCC4)c(Cl)cc3Cl)nc(N)nc2s1` was tested, and the Potency (MKL-2) was “inactive”, the Potency (UISO) was 2960 nM (active) and the Potency (WaGa) was 1180 nM (active).
In the case of `N#Cc1c(NC(=O)c2cccc3ccccc23)sc2c1CCCC2`, the Potency (UISO) is reported as 1050 nM (active).
With `COc1ccc2c(c1OC)C(=O)OC2[C@H]1c2c(cc3c(c2OC)OCO3)CCN1C` (some centres undefined) the Potency (MKL-2) was “inactive” and the Potency (UISO) was 469 nM (active).
With `Cc1ccc2nc(NCCN)c3ncc(C)n3c2c1` the Potency (MKL-2) was 14800 nM (active) and the Potency (UISO) was 20900 nM (active).
With `O=c1[nH]c(=O)n([C@H]2C[C@@H](O)[C@@H](CO)O2)cc1F` the Potency (WaGa) was 66.2 nM (active).
In the case of `CCC(C=C[C@@H]1OC(=O)C=C[C@H]1C)=C[C@H](C)CC=CC(C)=C[C@@H](C)C(=O)[C@@H](C)[C@H](O)[C@@H](C)CC(C)=CC(=O)O`, the Potency (MKL-2) is reported as 4.9 nM (active) and the Potency (UISO) is reported as 22 nM (active).
For `CC[C@]12C=CCN3CC[C@@]4(c5cc([C@@]6(C(=O)OC)C[C@H]7C[C@@H](C(C)(F)F)CN(Cc8c6[nH]c6ccccc86)C7)c(OC)cc5N(C)[C@H]4[C@@](O)(C(=O)OC)[C@H]1OC(C)=O)[C@@H]32`, the Potency (WaGa) was 5.9 nM (active).
`COc1cc(CCc2cc(NC(=O)c3ccc(N4C[C@@H](C)N[C@@H](C)C4)cc3)n[nH]2)cc(OC)c1` was tested, and the Potency (MKL-2) was “inactive”, the Potency (UISO) was 23500 nM (active) and the Potency (WaGa) was “inactive”. The Potency (HeLa) was 25100 nM (active).
`Cc1ncc(-c2ccnc(Nc3ccc(S(C)(=O)=O)cc3)n2)n1C(C)C` was tested, and the Potency (CASKI) was 7080 nM (active), the Potency (Es-2) was 10000 nM (active) and the Potency (HeLa) was 7080 nM (active).
With `CNC(=O)c1cccc(-c2ccc3c(N4CCOC[C@H]4C)nc(N4CCOC[C@H]4C)nc3n2)c1` the Potency (MKL-2) was “inactive” and the Potency (UISO) was 166 nM (active).
For `CCNC(=O)Nc1ccc(-c2nc3c(c(N4CCOC[C@H]4C)n2)CCN(C2COC2)C3)cc1`, the Potency (MKL-2) was “inactive” and the Potency (UISO) was 3720 nM (active).
With `CCc1ccc(C(=O)Nc2cc(CN3CCN(C)CC3)cc(C(F)(F)F)c2)cc1C#Cc1cnc2ccnn2c1` the Potency (MKL-2) was 18700 nM (active).
`CC(C)C[C@H](NC(=O)[C@@H](NC(=O)c1cccc(-c2ccccc2)n1)[C@@H](C)O)B(O)O` was tested, and the Potency (MKL-2) was 41.8 nM (active), the Potency (WaGa) was 83.3 nM (active) and the Potency (CASKI) was 112 nM (active). For the same compound, the Potency (Es-2) was 251 nM (active) and the Potency (HeLa) was 631 nM (active).
In the case of `CC(=O)SCC(Cc1ccccc1)C(=O)NCC(=O)OCc1ccccc1` (centres undefined), the Potency (MKL-2) is reported as 209 nM (active) and the Potency (UISO) is reported as 14800 nM (active).
In the case of `O=C(Nc1cccc(Nc2ncc(Br)c(NCCc3cnc[nH]3)n2)c1)N1CCCC1`, the Potency (MKL-2) is reported as 5900 nM (active), the Potency (UISO) is reported as 16600 nM (active) and the Potency (WaGa) is reported as 2960 nM (active).
With `CCc1nc(-c2cccc(C)c2)c(-c2ccnc(NC(=O)c3ccccc3)c2)s1` the Potency (C33A) was “inactive”, the Potency (CASKI) was “inactive” and the Potency (Es-2) was “inactive”. For the same compound, the Potency (HeLa) was “inactive”.
For `Cc1ccc([N+](=O)[O-])cc1S(=O)(=O)N(C)N=Cc1cnc2ccc(Br)cn12`, the Potency (MKL-2) was 209 nM (active) and the Potency (UISO) was 41.8 nM (active).
`O=C(NC1CC1)c1cccc(-c2ccc3c(NC(=O)C4CC4)n[nH]c3c2)c1` was tested, and the Potency (MKL-2) was “inactive”.
With `COc1cc(O)c2c(c1)C1OC1C[C@H](O)[C@H](O)C(=O)C=CC[C@H](C)OC2=O` (some centres undefined) the Potency (UISO) was 20900 nM (active).
In the case of `Cc1cnn(C)c1C(=O)Nc1cc(Nc2ccc3c(C=Cc4ccccn4)n[nH]c3c2)ccc1F`, the Potency (UISO) is reported as 16600 nM (active).
For `COc1ccc(C[C@@H](C)[C@@H](C)Cc2ccc(OC)c(OC)c2)cc1OC`, the Potency (MKL-2) was 3720 nM (active), the Potency (UISO) was 1320 nM (active) and the Potency (WaGa) was 833 nM (active).
With `C=CCNC1=C2C[C@@H](C)C[C@H](OC)[C@@H](O)[C@@H](C)C=C(C)[C@H](OC(N)=O)[C@@H](OC)C=CC=C(C)C(=O)NC(=CC1=O)C2=O` the Potency (UISO) was 1480 nM (active) and the Potency (WaGa) was 1660 nM (active).
For `COc1cc(N2CCC(C(N)=O)CC2)ccc1Nc1nc(N)c(Cl)c(Nc2ccccc2S(=O)(=O)C(C)C)n1`, the Potency (UISO) was 5900 nM (active) and the Potency (WaGa) was 16600 nM (active).
With `NC(=O)Nc1sc(-c2ccc(F)cc2)cc1C(N)=O` the Potency (UISO) was 4690 nM (active) and the Potency (WaGa) was 5260 nM (active).
In the case of `O=C1NC(=O)[C@@H](c2cn3c4c(cccc24)CCC3)[C@H]1c1c[nH]c2ccccc12`, the Potency (MKL-2) is reported as 23500 nM (active) and the Potency (UISO) is reported as 1180 nM (active).
